Screening results as filed in PubChem.
A selection: hits, their analogues and other compounds. The true share with any hit is near 4.1%.
Gli-Sufu antag: antagonists of Gli-Sufu signaling. 0.74% of 340,000 active. inhibition, % at 5 µM. Sufu-KO-LIGHT fibroblasts, Gli luciferase reporter luminescence. AID 588413;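 active = inhibition above about 55%, limit read from the data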;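 also: 0% = DMSO-treated cells and 100% = wells with medium but no cells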
KLF5 inh: suppresses KLF5 promoter-driven expression; AID 1700; inhibition, % at 5 µM; 0.23% of 290,000 active; DLD-1 KLF5 promoter-luciferase reporter, luminescence;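 active = inhibition above a per-plate limit of that plate's mean compound inhibition plus 3 SD, cut at about 60% in these data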;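 also: 0% = DMSO wells and 100% = LY294002 at 200 µM; higher means less KLF5 promoter-driven luciferase light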
697 NFkB inh: inhibitors of the PMA/ionomycin-induced NF-kB reporter in 697 B cells; 697 B-cell NF-kB luciferase reporter, 16 h; inhibition, % at 4 µM; 0.33% of 330,000 active; in the data active = inhibition above about 35%
aSyn UTR inh: MLPCN primary screen, SNCA 5' untranslated region | alpha-synuclein 5'UTR reporter, inhibitor activity | inhibition, % (tested at 7.5 µM) | 0.82% of 300,000 active | AID 1813; in the data active = inhibition above about 60%;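 also: H4 neuroglioblastoma cells stably carrying SNCA 5'UTR luciferase fusion; 0% = DMSO wells and 100% = positive control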
Mdm2 MdmX PPI: human Mdm2/MdmX binding inhibition. SaOS-2 split-luciferase Mdm2/MdmX complementation, luminescence. O15151+Q00987. 3% of 330,000 active. AID 485346. inhibition, % at 8 µM;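 active = inhibition of at least 50% at 8 µM in the primary screen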
Jurkat NFkB inh: lowers PMA/ionomycin-induced NF-kB signal in Jurkat cells. PMA/ionomycin-induced NF-kB luciferase reporter, luminescence. inhibition, % at 4 µM. 0.53% of 330,000 active; in the data active = inhibition above about 50%
Mdm2 MdmX conf: human Mdm2/MdmX binding inhibition, confirmed | shares compounds with Mdm2 MdmX PPI | 55% of 10,000 active | inhibition, % at 8 µM | luminescent assay; in the data active = inhibition above about 40%
Full FLuc ctr: inhibits full-length luciferase, flagging false Mdm2/MdmX hits; AID 504607; shares compounds with Mdm2 MdmX PPI; inhibition, % at 8 µM; 77% of 6,200 active; SaOS-2 full-length luciferase counterscreen, luminescence;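 active = mean inhibition at 8 µM reaching about 37%, which flags the compound as non-specific, limit read from the data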;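 also: p53-null SaOS-2 cells with luciferase driven by a doxycycline-inducible promoter; compound on cells about two nights before reading with doxycycline added after day one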
The depositor's hits bear a star.

COC(=O)[C@@]1(Cc2ccc(F)cc2)[C@H]2c3cc(C(=O)N(C)C)n(Cc4ccc(OC(F)(F)F)cc4)c3C[C@H]2CN1C(=O)c1ccccc1 was read as KLF5 inh -24, 697 NFkB inh 9, aSyn UTR inh -1, Mdm2 MdmX PPI 20 and Jurkat NFkB inh 27.
COc1cc(N=C2C(=O)N3c4c(cccc42)C(C)=CC3(C)C)cc(OC)c1 was read as Gli-Sufu antag -2, KLF5 inh -13, 697 NFkB inh 18, aSyn UTR inh -5, Mdm2 MdmX PPI -1 and Jurkat NFkB inh 18.
Screening CN(CC(=O)Nc1ccccc1Br)C(=O)Cn1[nH]c(=O)c2ccccc2c1=O returned Gli-Sufu antag -19, 697 NFkB inh 5, Mdm2 MdmX PPI 22 and Jurkat NFkB inh -8.
Screening Cc1ccc(C)c(NC(=O)C[n+]2ccccc2)c1 returned Gli-Sufu antag -17, KLF5 inh -14, 697 NFkB inh 5, aSyn UTR inh 1, Mdm2 MdmX PPI -8 and Jurkat NFkB inh 1.
For CCC(=O)NCc1cc(-c2nn(C)c(=O)c3ccccc23)ccc1C the results were Gli-Sufu antag 13, KLF5 inh 2, 697 NFkB inh 5, aSyn UTR inh 13, Mdm2 MdmX PPI 26 and Jurkat NFkB inh -3.
For Cc1ccccc1NC(=O)Nc1nnc(Cc2ccc([N+](=O)[O-])cc2)s1 the results were Gli-Sufu antag -7, KLF5 inh -18, 697 NFkB inh 3, aSyn UTR inh 41, Mdm2 MdmX PPI 67*, Jurkat NFkB inh -7 and Mdm2 MdmX conf 10.
`CCc1ccc(NC(=O)CC2C(=O)NCCN2C(=O)c2ccc(F)cc2)cc1` (centres undefined) gave Gli-Sufu antag 20, KLF5 inh -3, 697 NFkB inh -13, aSyn UTR inh 5, Mdm2 MdmX PPI 20 and Jurkat NFkB inh -11.
COc1ccc(-c2c/c(=N\c3nc(-c4ccccc4)c(C)s3)c3ccccc3o2)cc1O was read as Gli-Sufu antag 31, KLF5 inh 4, 697 NFkB inh -52, aSyn UTR inh 75*, Mdm2 MdmX PPI 84*, Jurkat NFkB inh 19, Mdm2 MdmX conf 57* and Full FLuc ctr 95*.
Screening c1ccc(Oc2c3ccccc3nc3ccccc23)cc1 returned Gli-Sufu antag 3, KLF5 inh -29, 697 NFkB inh -27, aSyn UTR inh -28, Mdm2 MdmX PPI 73*, Jurkat NFkB inh 14 and Mdm2 MdmX conf 5.
Cc1cc(C)n(-c2ccc3cccc(NS(C)(=O)=O)c3n2)n1 was read as Gli-Sufu antag 42, KLF5 inh 2, 697 NFkB inh -23, aSyn UTR inh 90*, Mdm2 MdmX PPI 74*, Jurkat NFkB inh 34, Mdm2 MdmX conf 44* and Full FLuc ctr 32.
For O=C(C1CCCO1)N1CCN(c2ccccn2)CC1 (centres undefined) the results were Gli-Sufu antag -3, KLF5 inh -16, 697 NFkB inh 17, aSyn UTR inh 7, Mdm2 MdmX PPI -10 and Jurkat NFkB inh 6.
For CCC(=O)Nc1cccc(C(=O)/C=C/c2ccccc2)c1 the results were Gli-Sufu antag -16, KLF5 inh -44, 697 NFkB inh -22, aSyn UTR inh -208, Mdm2 MdmX PPI 95*, Jurkat NFkB inh -24, Mdm2 MdmX conf 31 and Full FLuc ctr 34.
Screening CCOc1ccc(N(CC(=O)NC(C)(C)C)C(=O)CCC(=O)Nc2nccs2)cc1 returned Gli-Sufu antag 14, KLF5 inh -26, 697 NFkB inh 8, aSyn UTR inh -15, Mdm2 MdmX PPI 25 and Jurkat NFkB inh 6.
For CC(=O)c1ccc(-c2ccc([C@H]3[C@H]4C=CC[C@@H](C)[C@@H]4C(=O)N3Cc3ccccc3)c(F)c2)cc1 the results were Gli-Sufu antag -1, 697 NFkB inh 11, aSyn UTR inh 24, Mdm2 MdmX PPI 56*, Jurkat NFkB inh 7 and Mdm2 MdmX conf 11.
For O=C(Nc1cccc(S(=O)(=O)NCc2ccco2)c1)c1cc(-c2ccc(F)cc2)nc2ccccc12 the results were Gli-Sufu antag -7, KLF5 inh -12, 697 NFkB inh 18, aSyn UTR inh -39, Mdm2 MdmX PPI 69*, Jurkat NFkB inh -14, Mdm2 MdmX conf 32 and Full FLuc ctr 76*.
